Results reported in PubChem BioAssay AID624133 (Broad Institute, 2012).
Hit rate of the full screen: of about 1,600 compounds, about 1,300 (81%) were called active. The rule behind the calls is not given here. So high a share suggests a set chosen from earlier hits. Only a sample is shown. Entries with a potency or affinity are not part of this list.

Test: non-specific 3'UTR reporter inhibition in Clone20-Shn3RL – cell-based, Renilla luciferase, cherry-picked, counter-screen for Shn3 inhibitor project, dose response (AID 624133);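 note: 0% = neutral control wells and -100% = positive control wells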
Conditions: Clone20-Shn3RL cells, Renilla luciferase luminescence, 24 h; at 35 µM (top of the series) unless noted

Compound	activity change, negative = inhibition [%]
CCOc1cc(C)c(S(=O)(=O)Nc2ccc3cn[nH]c3c2)cc1C	0
Cc1ccc(NC(=O)C2CCCN(S(=O)(=O)c3c(C)noc3C)C2)cc1 (centres undefined)	-19.4
COc1ccc(C(=O)NCCN(C)C)c2nc3ccccc3cc12	66.5
COc1ccccc1/C=C1\CCCC2=C1Nc1nnnn1C2c1ccccc1OC (centres undefined)	-110
CCn1c(C)cc(C(=O)COC(=O)c2ccccc2[N+](=O)[O-])c1C	-13.6
COc1ccc(-c2nsc3c(N4CCCCC4C)ncnc23)cc1 (centres undefined)	-16.7
O=C(CN1C(=O)C2CCCCC2C1=O)NC1CCCc2ccccc21 (centres undefined)	-10
C[C@@H]1CCCCO[C@H](CN(C)Cc2ccccc2)[C@@H](C)CN([C@H](C)CO)C(=O)c2cc(NC(=O)c3ccccc3)ccc2O1	33.3
C[C@@H]1CN([C@@H](C)CO)C(=O)c2cc(NC(=O)Nc3ccc(F)cc3)ccc2O[C@@H]1CN(C)Cc1ccc(Oc2ccccc2)cc1	-20.8
CN(Cc1ccccc1)C(=O)c1cccc(NC(=O)Cc2ccc([N+](=O)[O-])cc2)c1	230
COc1ccc2c(CC(=O)OCC(=O)N(C)c3c(N)n(Cc4ccccc4)c(=O)[nH]c3=O)coc2c1	-12.5
CC(Oc1ccc(F)cc1)C(=O)N(CCC1=CCCCC1)c1c(N)n(Cc2ccccc2)c(=O)[nH]c1=O (centres undefined)	-25
COc1ccc(CN2CCC(C(=O)Nc3ccc(Oc4cccnc4)cc3)CC2)c(C)c1C	-75
CC(C)(C)C(=O)Nc1cc(S(=O)(=O)N2CCCCC2)ccc1N1CCCCC1	50
COc1cccc(-c2nc(NC3CCCC3)c3ccccc3n2)c1O	-22.7
COc1ccc(-n2ncc3c(N4CCCCC4)ncnc32)cc1	-75
CCn1cc(CNCc2cn(-c3ccccc3C)nc2-c2ccc(OC)c(F)c2)cn1	150
Cc1ccc(C(=O)Nc2cnc3ccccc3c2)cc1	90
CC(=O)c1cccc(NS(=O)(=O)c2ccc(-c3cnc(C4CC4)o3)cc2)c1	8.33
Cc1cccc(NS(=O)(=O)c2ccc(C3CCCCC3)cc2)c1	0
CCOC(=O)c1[nH]c(C)c(/C(O)=C2\C(=O)C(=O)N(CCCN3CCOCC3)C2c2cccs2)c1C (centres undefined)	70
O=C(CSc1nnc(Nc2ccccc2)s1)NC1CCS(=O)(=O)C1 (centres undefined)	20.8
CCOC(=O)c1cn(CC(=O)Nc2cccc(Cl)c2C)nn1	16.7
CCOC(=O)Cn1c(S(=O)(=O)Cc2ccccc2Cl)nc(-c2ccccc2)c1-c1ccccc1	110
CC1(C)CC(=O)c2c(nc(SCC(=O)Nc3nsc(-c4ccccc4)n3)c(C#N)c2-c2ccccc2)C1	16.7

Compound	activity change, negative = inhibition [%]
Cc1cccc(C(=O)Nc2ccc(C(=O)/C=C/c3ccncc3)cc2)c1	-100
CCCCN1CC(COCc2ccccc2)Oc2cccc(Oc3ccc(C(C)C)cc3)c2S1(=O)=O (centres undefined)	37.5
OCCCNc1nccc(-c2cc(Nc3cccc(Cl)c3)ncn2)n1	-50
OCCNc1nc(Nc2ccc(Cl)cc2)nc(N2CCCC2)n1	-11.7
Cc1cc(O)c(C(C)C)cc1C1(c2cc(C(C)C)c(O)cc2C)OC(=O)c2ccccc21	0
Cc1ccccc1C(=O)N1CCN(c2ccc(NC(=O)c3ccc4c(c3)OCCO4)cc2)CC1	-103
O=C(NCCc1ccccc1)c1ccc2c(c1)OCCCO2	22.2
Cc1onc(-c2c(Cl)cccc2Cl)c1C(=O)N[C@@H]1C(=O)N2[C@@H]1SC(C)(C)[C@@H]2C(=O)O	25
CCOC(=O)C1CCN(c2cc3c(cc2NC(=O)c2ccccc2Br)n(C)c(=O)n3C)CC1	-4.54
COc1ccc(NC(=O)CCOc2cc(C)ccc2C)cc1S(=O)(=O)N1CCCCC1	267
COc1cc(OC)cc(C(=O)OCC(=O)Nc2ccc(F)cc2F)c1	11.1
CCOc1ccc(Br)cc1C1=CC(=O)C[C@H](c2ccc(OC)cc2)C1	133
COc1ccc(-c2cc3nc(C)n(N)c(=O)c3s2)cc1	13
CCSc1nnc(NC(=O)c2nc(S(=O)(=O)Cc3ccc(F)cc3)ncc2Cl)s1	-75
c1ccc(-c2cc(CSc3nc4ccccc4[nH]3)on2)cc1	-121
COc1ccccc1-n1c(SCC(=O)Nc2cc(C)on2)nc2c(c1=O)SCC2	58.3
CSCCC(NC(=O)c1ccccc1)C(=O)OCC(=O)N(C)CCC#N (centres undefined)	16.7
CN(CC(=O)Nc1ccccc1Cl)C(=O)c1cccc(S(=O)(=O)N2CCN(c3ccccc3)CC2)c1	-11.9
Cc1cc(C(=O)COc2cccnc2[N+](=O)[O-])c(C)n1-c1ccccc1	-74.4
CNS(=O)(=O)c1cccc(C(=O)OCc2cc(C(C)=O)ccc2OC)c1	329
Cc1ccccc1N/C(=N/S(=O)(=O)c1ccccc1)c1ccc(F)cc1	55.6
COc1ccc(OC)c(NC(=O)c2cc(-c3cc(F)ccc3OCC3CCCO3)n[nH]2)c1 (centres undefined)	26.4
CCC12CN(S(=O)(=O)c3ccc(C)cc3)CC(CC)(CN(S(=O)(=O)c3ccc(C)cc3)C1)C2=O	154
COc1ccc(C(O)c2nc(-c3cccc(F)c3)cs2)cc1 (centres undefined)	45.8
